# The supplement of paper PMC6555819
# Tested on: PPARg:RXRa 30nM:10nM, anti-RXR (NR concentration 30 nM, RXRa partner concentration 10 nM)
# Assay: PBM binding z-score (relative to random genomic background probes); higher = stronger binding; sequences stand for … in GC…GCGATTGACAGCGTAGAATGAAGG
# In short: (§1)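 Antibodies against each partner of ligand-free nuclear receptor dimers (one per run) detected binding on custom Agilent 4×180K protein-binding microarrays after 1 h incubation. The double-stranded probes had 34-nt variable regions carrying direct-repeat seeds, single-nucleotide variants, half-site ablations and random human genomic background sequences. Binding z-scores, from regression-normalized fluorescence, use the random background probes as reference.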
row,Sequence,PBM binding z-score
1,ATTTGTAGGTTAGGGTCATTCAGAAAGTAGGGAA,3.41
2,CATACAGGGACAGCTAGGCCAGAGTAGGGACGGC,-0.277
3,CAAACTAGGTCACCAGGACAGTGAAGAGGTTGGA,5.2
4,ATATGTAGCTTAGGGTCATTCAGAAAGTAGGGAA,1.35
5,CGAACTAGATCAAAGGACAGTGAAAGGCGACGTA,2.76
6,ATCTCTAGGTAAAGTTCAGCGAAAGATCGATAGA,2.56
7,CGCACTAGGTCAAAGGACAGTGAAAGGCGACGTA,8.13
8,CGAACGAGGTCAGAACAGGACAGTGAAGGATGAT,1.32
9,CGAACTAGGTCATCGAGGACAGTGAATACATTGA,4.26
10,CGTCCAAGGTCATAGGAGTTCAGTGAAGACAGAT,1.9
11,CGAACTAGGTCAAAGGACAGTGAGAGGCGACGTA,8
12,TCTAGTTGGTGACGGAGGTCACACACGACGGGTA,3.36
13,CGAACTAAGTCAAAGGACAGTGAAAGGCGACGTA,1.7
14,CCTACTGGGTCATTCAGAGGTCATTGATCATATG,3.21
15,CGAACTAGGACATCCAGGACAGTGAATACATTGA,0.322
16,ATCGAAAAGTCGAAGGTGAGTATACCCACCCGAA,0.126
17,CGAACTAGGTCAAAGGAGAGTGAAAGGCGACGTA,7.23
18,CAAAGTAGGTCAAGAGGTCAAAGTCCGCTTCCCG,7.55
19,CGAACTAGGTCACCAGGACAGTGACGAGGTTGGA,4.41
20,CGAACTAAGTCACCAGGACAGTGAAGAGGTTGGA,0.0312

row,Sequence,PBM binding z-score
1,ATCTCTAGGTAACAAGGTCAGTGAAAGAGAGGAC,1.54
2,CCTACTGGGCCATACAGAGGTCATTGATCATATG,1.03
3,TCTAGTTGGTTACGGAGGTCACACACGACGGGTA,3.44
4,CGAACTAGCTCAAAGGACAGTGAAAGGCGACGTA,0.533
5,CGAACTAGGTCAAAGGAAAGTGAAAGGCGACGTA,5.62
6,CCTGGCAGGCCAGGGTCACTCAAGCATTTCGCTT,-0.621
7,ATCGAAATGTCGTGAGGTGAGTATACAGAAAGGC,-0.12
8,ATATGTAGGTTAGGTTCATTCAGAAAGTAGGGAA,2.49
9,CGAACTAGGTCAAAGGACAGTGCAAGGCGACGTA,8.02
10,CGAACTAGGTCAAAGGACAGTGAAAGGCGACGTA,8.13
11,AATACAGGGTCCTCGTAGGCCAGAGTACGCACAG,-0.317
12,GCTGCTAGGTTAACTGATGGTCAGCTAAAGCTCG,-0.499
13,TAGCCTAGGTCAAGCGGGCCAGTATAGTGTCGGC,0.103
14,TTACGAAGGTGAAAGGTCGTTGATGCACGCCTTG,6.74
15,ATCGAAAGGTCGCAGGTGAGTATACCCACCCGAA,1.5
16,CATACCGGGTCAGCTAGGCCAGAGTAGGGACGGC,0.181
17,CGAACTAGGGCACCAGGACAGTGAAGAGGTTGGA,1.13
18,ATATGTAGGTTAGGGTCATTCCGAAAGTAGGGAA,4.22
19,ACTCGGAGGACAAACGTCAGAGCTACGCCAGTGA,-0.389

# Tested on: PPARg:RXRa 90nM:30nM, anti-RXR (NR concentration 90 nM, RXRa partner concentration 30 nM)
# Assay: as above
# In short: as §1
row,Sequence,PBM binding z-score
1,ATTTGTAGGTTAGGGTCATTCAGAAAGTAGGGAA,5.27
2,CATACAGGGACAGCTAGGCCAGAGTAGGGACGGC,-0.633
3,CAAACTAGGTCACCAGGACAGTGAAGAGGTTGGA,7.09
4,ATATGTAGCTTAGGGTCATTCAGAAAGTAGGGAA,2.4
5,CGAACTAGATCAAAGGACAGTGAAAGGCGACGTA,4.58
6,ATCTCTAGGTAAAGTTCAGCGAAAGATCGATAGA,4.27
7,CGCACTAGGTCAAAGGACAGTGAAAGGCGACGTA,8.98
8,CGAACGAGGTCAGAACAGGACAGTGAAGGATGAT,3.02
9,CGAACTAGGTCATCGAGGACAGTGAATACATTGA,6.2
10,CGTCCAAGGTCATAGGAGTTCAGTGAAGACAGAT,4.2
11,CGAACTAGGTCAAAGGACAGTGAGAGGCGACGTA,9.29
12,TCTAGTTGGTGACGGAGGTCACACACGACGGGTA,3.36
13,CGAACTAAGTCAAAGGACAGTGAAAGGCGACGTA,3.85
14,CCTACTGGGTCATTCAGAGGTCATTGATCATATG,5.33
15,CGAACTAGGACATCCAGGACAGTGAATACATTGA,0.462
16,ATCGAAAAGTCGAAGGTGAGTATACCCACCCGAA,0.251
17,CGAACTAGGTCAAAGGAGAGTGAAAGGCGACGTA,8.14
18,CAAAGTAGGTCAAGAGGTCAAAGTCCGCTTCCCG,9.17
19,CGAACTAGGTCACCAGGACAGTGACGAGGTTGGA,6.34
20,CGAACTAAGTCACCAGGACAGTGAAGAGGTTGGA,-0.255

row,Sequence,PBM binding z-score
1,ATCTCTAGGTAACAAGGTCAGTGAAAGAGAGGAC,3
2,CCTACTGGGCCATACAGAGGTCATTGATCATATG,2.85
3,TCTAGTTGGTTACGGAGGTCACACACGACGGGTA,3.42
4,CGAACTAGCTCAAAGGACAGTGAAAGGCGACGTA,1.99
5,CGAACTAGGTCAAAGGAAAGTGAAAGGCGACGTA,7.13
6,CCTGGCAGGCCAGGGTCACTCAAGCATTTCGCTT,0.206
7,ATCGAAATGTCGTGAGGTGAGTATACAGAAAGGC,0.0916
8,ATATGTAGGTTAGGTTCATTCAGAAAGTAGGGAA,4.03
9,CGAACTAGGTCAAAGGACAGTGCAAGGCGACGTA,9.07
10,CGAACTAGGTCAAAGGACAGTGAAAGGCGACGTA,9.66
11,AATACAGGGTCCTCGTAGGCCAGAGTACGCACAG,-0.0938
12,GCTGCTAGGTTAACTGATGGTCAGCTAAAGCTCG,-0.243
13,TAGCCTAGGTCAAGCGGGCCAGTATAGTGTCGGC,1.32
14,TTACGAAGGTGAAAGGTCGTTGATGCACGCCTTG,8.17
15,ATCGAAAGGTCGCAGGTGAGTATACCCACCCGAA,3.31
16,CATACCGGGTCAGCTAGGCCAGAGTAGGGACGGC,0.975
17,CGAACTAGGGCACCAGGACAGTGAAGAGGTTGGA,2.7
18,ATATGTAGGTTAGGGTCATTCCGAAAGTAGGGAA,6.26
19,ACTCGGAGGACAAACGTCAGAGCTACGCCAGTGA,0.589
